The whole screen tested about 140,000 compounds, of which about 240 (0.17%) were called active. About 9% were inconclusive and are not listed. The full list was thinned out, with actives kept by preference. Values without a mark were called inactive. Calls follow the shape of the dose curve; as a rule, active = well fitted inhibition curve with a large enough effect; inconclusive = small, poorly fitted or top-dose-only effect; inactive = no such curve, though single readings can be large or run the other way.
Test: Primary qHTS assay for inhibitors of alpha-synuclein gene (SNCA) expression; also: nearly all actives have a fitted effect of over 45% in size
Settings: HEK-293 SNCA-luciferase knock-in, luminescence, 24 h; series mostly up to 57.2 µM; activity change, negative = inhibition: at the top concentration
Source text: Assay Submitter (PI): Daniel R. Scoles Ph.D.
Department of Neurology, University of Utah, Salt Lake City, Utah
Accumulation of alpha-synuclein is a main underlying pathological feature of Parkinson's disease (PD) and alpha-synucleinopathies, for which lowering expression of the alpha-synuclein gene (SNCA) is a potential therapeutic avenue. Using a cell-based luciferase reporter of SNCA expression we performed a quantitative high throughput screen (qHTS) of 155,885 compounds in dose response. The screening assay was generated using genome editing to insert the luciferase gene downstream and in frame of the SNCA gene in HEK-293 cells (1). A viability counterscreen using GF-AFC was used to eliminate cytotoxic and false positive compounds. After in silico analysis (clustering, removal of frequent hitter nuisance chemotypes), inhibitor compounds from the primary screen were selected for follow up and re-tested at 11-doses in the SNCA-luc cells (luciferase and GF-AFC confirmation), and in CMV-luc expressing cell line to flag general transcriptional repressors.
Described herein are the results of the primary screen for SNCA inhibitors; decrease in luciferase signal (inhibition of the SNCA gene expression) is the desired output for this assay.
1. Dansithong, W., Paul, S., Scoles, D. R., Pulst, S. M., and Huynh, D. P. (2015) Generation of SNCA Cell Models Using Zinc Finger Nuclease (ZFN) Technology for Efficient High-Throughput Drug Screening. PLoS ONE 10, e0136930.
SEQUENCE No. (e.g., 1, 2, 3, etc.); […] (e.g., Cells, Incubation, Reagent, etc.); VALUE; DESCRIPTION
1; Cells; 4 uL; Dispense 1500 HEK-293-SNCA-luc cells/well into Greiner 1536-well white / solid bottom tissue culture treated plate. The plate was covered with metal lids with gas-exchange holes.
2; Incubate; 24 hours; Incubate at 37C, 5% CO2, 95% RH.
3; Compounds; 23 nL; Compounds and controls were transferred via a Kalypsys Pin Tool (Wako USA) equipped with a 1536-slotted pin array. The plate was covered with metal lids with gas-exchange holes.
4; Incubate; 24 hours; Incubate at 37C, 5% CO2, 95% RH.
5; Dispense; 1 uL; Dispense Gly-Phe-7-amino-4-trifluoromethylcoumarin (GF-AFC, prepared at 125 uM in PBS) was added. The plate was covered with metal lids with gas-exchange holes.
6; Incubate; 30 min; Incubate at 37C, 5% CO2.
7; Detector; Fluorescence; Measure fluorescence with ViewLux microplate reader (PerkinElmer) equipped with 405/10 excitation and 540/25 emission filters.
8; Dispense; 3 uL; Dispense ONE-Glo ([…]) lucifase detection reagent was added to each well. Plates were covered with metal lids with gas-exchange holes.
9; Incubate; 15 min; Incubate at room temperature.
10; Detector; Luminescence; Measure luminescence with ViewLux microplate reader (PerkinElmer) equipped with clear filters.
NOTES (numbers refer to sequence above)
1; HEK-293-SNCA-luc were cultured and suspended in phenol-red free DMEM (4.5 g/L glucose, 25 mM HEPES, cat #21063 (Thermo)).
3; Compounds were added to the assay plate in an 11-point intra plate dose response, 1:3 titration in DMSO with a final concentration range of […]. Vehicle-only plates, with DMSO being pin-transferred to every well, were inserted at the beginning of screening runs to confirm expected assay performance. […]
10; Signals were analyzed, and dose-response curves were fit using the Hill equation. […]
Potency is read from the fitted curve at half-maximal effect.

Structure (SMILES)	Potency	activity change, negative = inhibition
CCOC(=O)[C@H]1CN(C(=O)NC2CCCC2)[C@]2(C)C(=O)Nc3ccccc3[C@H]12		18.1% [at 25.6 µM]
CC[C@H]1C=CC=CC[C@@H](C)[C@H](O)[C@@](C)(O)C(=O)[C@@H](C)[C@H](O)[C@@H](C)C(=O)[C@@H](C)[C@H](O)[C@@H](C)C=CC(=O)O[C@@H]2[C@@H](C)[C@H](CC1)O[C@]1(CC[C@H](C)[C@H](C[C@@H](C)O)O1)[C@H]2C	1710 nM (active)	
CC(=Cc1csc(C)n1)[C@@H]1C[C@H]2O[C@]2(C)CCC[C@H](C)[C@@H](O)[C@@H](C)C(=O)C(C)(C)[C@@H](O)CC(=O)O1		-26.4%
Cc1nc(-c2ccc(C(F)(F)F)cc2)cc([C@H]2CN3CC[C@H]2C[C@@H]3CNC(=O)C2CCC2)n1		-32.3%
CN(Cc1ccccc1)C[C@H]1CN2CC[C@H]1C[C@@H]2CNC(=O)Nc1ccsc1		-2.49% [at 87.6 µM]

Source: PubChem BioAssay AID1671194 (National Center for Advancing Translational Sciences (NCATS), 2021)
